Laboratory results published in PubChem BioAssay (EPA / NIEHS).
Calls of active or inactive are those of the source. The calls were made as follows: active = hit-call score of the fitted dose curve at least 0.9, where 1 is the maximum; inactive = score below 0.9.

Assays:
[1] = biological target: Bile acid receptor (Homo sapiens) (UniProt Q96RI1); assay: ATG_IR1_CIS: Attagene CIS-FACTORIAL HepG2 Assay for human Nuclear Receptor Subfamily 1 Group H Member 4 (NR1H4), IR1 submotif (AID 2282946); settings: IR1 reporter transcription, actives raise or lower the signal
Bile acid receptor (Homo sapiens), sequence (Q96RI1 whole entry, looked up): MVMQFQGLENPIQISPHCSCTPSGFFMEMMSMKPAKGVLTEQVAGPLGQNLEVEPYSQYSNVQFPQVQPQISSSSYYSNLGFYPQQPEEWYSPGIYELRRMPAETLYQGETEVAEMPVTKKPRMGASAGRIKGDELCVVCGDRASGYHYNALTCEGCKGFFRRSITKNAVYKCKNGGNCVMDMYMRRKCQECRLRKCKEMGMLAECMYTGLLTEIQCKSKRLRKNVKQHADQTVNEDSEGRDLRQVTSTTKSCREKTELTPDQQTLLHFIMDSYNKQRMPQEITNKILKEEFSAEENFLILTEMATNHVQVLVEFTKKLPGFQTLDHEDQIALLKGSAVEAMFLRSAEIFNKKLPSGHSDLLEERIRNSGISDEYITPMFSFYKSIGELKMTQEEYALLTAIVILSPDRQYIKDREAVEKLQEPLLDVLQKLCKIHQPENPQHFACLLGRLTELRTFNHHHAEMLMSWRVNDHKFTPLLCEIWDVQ
Outline: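 Transient MRTU transfection, HepG2; 24 h dosing; RNA → RT-PCR → 6-FAM primer extension → HpaI digest → capillary electrophoresis fluorescence. Gain/loss of signal fitted relative to DMSO.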

[2] = ATG_GRE_CIS: Attagene CIS-FACTORIAL HepG2 Assay for human Glucocorticoid Response Elements (GRE) (AID 2282947); settings: HepG2 GRE cis-reporter, Attagene multiplex mRNA; actives raise or lower the signal
Outline: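 HepG2 cells transiently transfected with multiple cis-promoter reporter units measure endogenous TF activity; 24 h compound exposure. Reporter mRNA quantified by RT-PCR, FAM labelling, HpaI digestion and capillary electrophoresis; bidirectional fit vs DMSO baseline.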

[3] = ATG_ISRE_CIS: Attagene CIS-FACTORIAL HepG2 Assay for human Interferon Regulatory Factor 1 (IRF1) binding to an Interferon-Stimulated Response Element (ISRE) (AID 2282948); settings: HepG2 ISRE cis-reporter (Attagene), mRNA transcription readout; actives raise or lower the signal
Outline: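 HepG2 cells transiently transfected with multiplexed cis-promoter reporter units; after 24 h compound exposure, reporter mRNA quantified by RT-PCR, FAM labelling, HpaI digestion and capillary electrophoresis. Bidirectional fit versus DMSO baseline.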

[4] = ATG_M_32_CIS: Attagene CIS-FACTORIAL HepG2 Assay for M32 Transcription Factor (Internal Marker) (AID 2282949); settings: HepG2 Attagene cis-factorial M32 reporter, mRNA; actives raise or lower the signal;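 also: background control marker of the multiplexed CIS panel rather than a real target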
Outline: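 Following 24 h chemical exposure of HepG2 cells transiently expressing cis-promoter reporter constructs, reporter transcript levels were determined by RT-PCR with fluorescent labelling and capillary electrophoresis, then fitted bidirectionally against DMSO.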

[5] = ATG_M_06_CIS: Attagene CIS-FACTORIAL HepG2 Assay for M06 Transcription Factor (Internal Marker) (AID 2282950); settings: HepG2 Attagene CIS-FACTORIAL M06 internal marker reporter; actives raise or lower the signal
Outline: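 Internal background marker within multiplexed cis-reporter HepG2 system. Cells transiently transfected, dosed 24 h; reporter mRNA measured by RT-PCR, HpaI digestion and capillary electrophoresis. Bidirectional fit relative to DMSO.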

[6] = biological target: Hypoxia-inducible factor 1-alpha (Homo sapiens) (UniProt Q16665); assay: ATG_HIF1a_CIS: Attagene CIS-FACTORIAL HepG2 Assay for human Hypoxia Inducible Factor 1 (HIF1A) (AID 2282951); settings: HepG2 Attagene cis-factorial HIF1a reporter transcription; actives raise or lower the signal
Hypoxia-inducible factor 1-alpha (Homo sapiens), sequence (Q16665 whole entry, looked up): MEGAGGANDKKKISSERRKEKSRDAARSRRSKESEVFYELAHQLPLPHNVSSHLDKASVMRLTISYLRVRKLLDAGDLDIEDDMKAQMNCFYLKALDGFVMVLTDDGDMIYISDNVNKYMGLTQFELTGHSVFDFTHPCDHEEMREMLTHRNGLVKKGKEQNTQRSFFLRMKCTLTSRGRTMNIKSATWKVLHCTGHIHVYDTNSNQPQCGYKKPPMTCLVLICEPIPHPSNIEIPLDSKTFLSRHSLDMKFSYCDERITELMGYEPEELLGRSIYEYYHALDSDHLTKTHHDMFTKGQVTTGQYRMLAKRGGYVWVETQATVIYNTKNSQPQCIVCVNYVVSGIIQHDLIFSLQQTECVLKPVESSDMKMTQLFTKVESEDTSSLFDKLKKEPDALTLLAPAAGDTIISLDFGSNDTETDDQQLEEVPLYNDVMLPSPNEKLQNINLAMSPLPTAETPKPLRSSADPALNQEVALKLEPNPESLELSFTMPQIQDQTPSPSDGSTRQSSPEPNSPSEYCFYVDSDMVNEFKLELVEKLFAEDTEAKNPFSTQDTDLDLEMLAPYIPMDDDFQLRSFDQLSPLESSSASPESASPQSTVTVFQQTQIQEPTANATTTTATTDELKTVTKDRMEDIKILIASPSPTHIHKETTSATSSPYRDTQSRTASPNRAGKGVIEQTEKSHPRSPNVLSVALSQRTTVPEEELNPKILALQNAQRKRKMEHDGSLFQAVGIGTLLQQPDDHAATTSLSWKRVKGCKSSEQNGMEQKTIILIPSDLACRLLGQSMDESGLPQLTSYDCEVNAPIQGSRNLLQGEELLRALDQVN
Outline: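 HepG2 cells transiently transfected with multiple cis-regulated reporter transcription units measure endogenous transcription factor activity. After 24 h exposure, reporter mRNA is quantified by RT-PCR with 6-FAM labelling, HpaI digestion and capillary electrophoresis. Bidirectional fitting against DMSO.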

[7] = biological target: Hepatocyte nuclear factor 6 (Homo sapiens) (UniProt Q9UBC0); assay: ATG_HNF6_CIS: Attagene CIS-FACTORIAL HepG2 Assay for human Hepatocyte Nuclear Factor 6 (HNF6) (AID 2282952); settings: HepG2 Attagene cis-factorial HNF6 reporter transcription; actives raise or lower the signal
Hepatocyte nuclear factor 6 (Homo sapiens), sequence (Q9UBC0 whole entry, looked up): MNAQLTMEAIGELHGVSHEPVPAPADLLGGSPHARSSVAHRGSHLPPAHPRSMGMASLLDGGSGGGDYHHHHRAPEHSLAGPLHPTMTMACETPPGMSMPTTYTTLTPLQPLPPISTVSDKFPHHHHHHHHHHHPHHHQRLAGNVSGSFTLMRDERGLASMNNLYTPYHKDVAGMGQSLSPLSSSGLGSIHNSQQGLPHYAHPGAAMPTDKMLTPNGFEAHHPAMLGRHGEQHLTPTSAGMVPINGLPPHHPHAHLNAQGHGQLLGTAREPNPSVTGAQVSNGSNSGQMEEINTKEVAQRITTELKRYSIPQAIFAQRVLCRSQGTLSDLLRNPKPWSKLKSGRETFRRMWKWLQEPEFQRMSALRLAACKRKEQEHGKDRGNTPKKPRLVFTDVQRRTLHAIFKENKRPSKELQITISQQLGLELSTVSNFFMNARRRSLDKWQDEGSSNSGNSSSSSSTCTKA
Outline: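 Transiently transfected HepG2 cells expressing cis-regulated reporter transcription units were exposed to chemical for 24 h in a 24-well format. Reporter transcript abundance was determined by fluorescence capillary electrophoresis.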

[8] = biological target: Heat shock factor protein 1 (Homo sapiens) (UniProt Q00613); assay: ATG_HSE_CIS: Attagene CIS-FACTORIAL HepG2 Assay for human Heat Shock Transcription Factor 1 (HSE) (AID 2282953); settings: HepG2 HSE cis-reporter, Attagene RNA transcription; actives raise or lower the signal
Heat shock factor protein 1 (Homo sapiens), sequence (Q00613 whole entry, looked up): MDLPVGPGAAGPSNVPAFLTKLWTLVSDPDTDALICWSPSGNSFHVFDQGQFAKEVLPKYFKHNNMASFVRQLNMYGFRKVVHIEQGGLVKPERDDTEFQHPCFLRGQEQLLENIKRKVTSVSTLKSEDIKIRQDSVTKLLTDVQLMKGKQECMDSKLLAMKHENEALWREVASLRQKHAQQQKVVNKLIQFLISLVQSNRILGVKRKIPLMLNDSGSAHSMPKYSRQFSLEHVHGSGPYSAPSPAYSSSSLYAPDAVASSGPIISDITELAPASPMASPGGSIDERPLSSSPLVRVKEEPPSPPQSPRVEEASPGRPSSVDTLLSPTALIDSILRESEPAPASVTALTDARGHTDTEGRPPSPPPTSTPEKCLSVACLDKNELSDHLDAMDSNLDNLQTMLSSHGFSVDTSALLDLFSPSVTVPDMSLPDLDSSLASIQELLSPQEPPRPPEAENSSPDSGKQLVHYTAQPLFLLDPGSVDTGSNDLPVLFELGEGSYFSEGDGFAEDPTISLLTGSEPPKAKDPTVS
Outline: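 HepG2 cells transfected with cis-promoter reporter units sensing endogenous transcription factor activity; reporter mRNA quantified 24 h post-dose by RT-PCR and capillary electrophoresis of 6-FAM-labelled products. Bidirectional fitting against DMSO.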

[9] = ATG_MRE_CIS: Attagene CIS-FACTORIAL HepG2 Assay for human Metal Responsive Element (MRE) (AID 2282954); settings: HepG2 MRE cis-reporter transcription, Attagene multiplex; actives raise or lower the signal
Outline: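 HepG2 cells transiently transfected with multiple cis-element reporter units measure endogenous MTF1-driven transcription. After 24 h compound exposure, reporter mRNA is quantified by RT-PCR with 6-FAM labelling, HpaI digestion and capillary electrophoresis; bidirectional fits versus DMSO.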

[10] = ATG_PBREM_CIS: Attagene CIS-FACTORIAL HepG2 Assay for human Phenobarbital-responsive Enhancer Module (PBREM) (AID 2282955); settings: HepG2 PBREM cis-reporter, Attagene multiplexed transcription; actives raise or lower the signal
Outline: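 HepG2 cells transiently transfected with multiple cis-regulated reporter units measure endogenous transcription factor activity; 24 h compound exposure. Reporter mRNA quantified by RT-PCR, fluorescent labelling, HpaI digestion and capillary electrophoresis; bidirectional fit versus DMSO.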

SMILES	outcome [1]	outcome [2]	outcome [3]	outcome [4]	outcome [5]	outcome [6]	outcome [7]	outcome [8]	outcome [9]	outcome [10]	AC50 [1]	AC50 [2]	AC50 [4]	AC50 [8]	AC50 [3]	AC50 [6]	AC50 [9]	AC50 [10]
O=C(O)CCCCCCCCCCC(=O)O	inactive	inactive	inactive	inactive	inactive	inactive	inactive	inactive	inactive	inactive	–	–	–	–	–	–	–	–
O=C1c2ccccc2C(=O)N1SC1CCCCC1	–	–	inactive	–	inactive	inactive	inactive	–	inactive	inactive	142 µM (active)	169 µM (active)	189 µM (active)	37.9 µM (active)	–	–	–	–
NCCCN1CCOCC1	inactive	inactive	inactive	inactive	inactive	inactive	inactive	inactive	inactive	inactive	–	–	–	–	–	–	–	–
O=C(O)C[C@H](O)C[C@H](O)/C=C/c1c(C2CC2)nc2ccccc2c1-c1ccc(F)cc1	inactive	inactive	inactive	inactive	inactive	inactive	inactive	inactive	inactive	inactive	–	–	–	–	–	–	–	–
O=C1O[C@@H]2[C@@H](O)[C@H](O)O[C@@H]2[C@H]1O	inactive	inactive	inactive	inactive	inactive	inactive	inactive	inactive	inactive	inactive	–	–	–	–	–	–	–	–
CC(C)(N)CO	inactive	inactive	inactive	inactive	inactive	inactive	inactive	inactive	inactive	inactive	–	–	–	–	–	–	–	–
O=Cc1ccc(F)cc1	inactive	inactive	inactive	inactive	inactive	inactive	inactive	inactive	inactive	–	–	–	–	–	–	–	–	–
CC1(C)CCC(C)(C)c2cc(C(=O)Nc3ccc(C(=O)O)cc3)ccc21	–	inactive	–	inactive	inactive	–	inactive	–	–	inactive	4.75 µM (active)	–	–	157 µM (active)	100 µM (active)	55.1 µM (active)	74.5 µM (active)	–
C=C(C)C(=O)OCCOC(=O)CC(C)=O	inactive	inactive	inactive	inactive	inactive	inactive	inactive	inactive	inactive	–	–	–	–	–	–	–	–	–
CN(C)CCOCCN(C)C	inactive	inactive	inactive	inactive	inactive	inactive	inactive	inactive	inactive	inactive	–	–	–	–	–	–	–	–
N#Cc1ccc(CC(=NNC(=O)Nc2ccc(OC(F)(F)F)cc2)c2cccc(C(F)(F)F)c2)cc1	inactive	inactive	inactive	inactive	inactive	inactive	inactive	inactive	inactive	inactive	–	–	–	–	–	–	–	–
Cc1ccc2n[nH]nc2c1	inactive	inactive	inactive	inactive	inactive	inactive	inactive	inactive	inactive	–	–	–	–	–	–	–	–	–
Nc1cc([N+](=O)[O-])ccc1Cl	inactive	inactive	inactive	inactive	inactive	inactive	inactive	inactive	inactive	inactive	–	–	–	–	–	–	–	–
Cc1c(Cl)c(=O)oc2cc(O)ccc12	inactive	inactive	inactive	inactive	inactive	inactive	inactive	inactive	inactive	–	–	–	–	–	–	–	–	37.3 µM (active)
COC(C(=O)O)c1ccccc1 (stereo not given)	inactive	inactive	inactive	inactive	inactive	inactive	inactive	inactive	inactive	inactive	–	–	–	–	–	–	–	–
CC(=O)OCC=Cc1ccccc1	inactive	inactive	inactive	inactive	inactive	inactive	inactive	inactive	inactive	inactive	–	–	–	–	–	–	–	–
CCC(=O)/C=C/C1C(C)=CCCC1(C)C (stereo not given)	inactive	inactive	inactive	inactive	inactive	inactive	inactive	inactive	inactive	–	–	–	–	–	–	–	–	–
C[Si](O[Si](C)(C)C)O[Si](C)(C)C	inactive	inactive	inactive	inactive	inactive	inactive	inactive	inactive	inactive	inactive	–	–	–	–	–	–	–	–
NC(=O)c1ccccc1Cl	inactive	inactive	–	inactive	inactive	inactive	inactive	–	–	inactive	–	–	–	62.7 µM (active)	100 µM (active)	–	–	–
C=CC(=O)OCCn1c(=O)n(CCOC(=O)C=C)c(=O)n(CCOC(=O)C=C)c1=O	–	–	–	inactive	inactive	–	inactive	–	–	inactive	24.4 µM (active)	33.4 µM (active)	–	54.2 µM (active)	13 µM (active)	16.8 µM (active)	9.48 µM (active)	–
Nc1cc(N)cc(C(=O)O)c1	inactive	inactive	inactive	inactive	inactive	inactive	inactive	inactive	inactive	–	–	–	–	–	–	–	–	–
COc1cccc(OC)c1	inactive	inactive	inactive	inactive	inactive	inactive	inactive	inactive	inactive	inactive	–	–	–	–	–	–	–	–
O=C(Nc1ccccc1)c1cc([N+](=O)[O-])ccc1Cl	inactive	inactive	–	inactive	inactive	–	inactive	–	–	inactive	–	–	–	154 µM (active)	38.3 µM (active)	24.1 µM (active)	–	–
CC1CCC2CC1C2(C)C (stereo not given)	inactive	inactive	inactive	inactive	inactive	inactive	inactive	inactive	inactive	inactive	–	–	–	–	–	–	–	–

SMILES	outcome [1]	outcome [2]	outcome [3]	outcome [4]	outcome [5]	outcome [6]	outcome [7]	outcome [8]	outcome [9]	outcome [10]	AC50 [1]	AC50 [2]	AC50 [4]	AC50 [8]	AC50 [3]	AC50 [6]	AC50 [9]	AC50 [10]
COc1ccc(OC)c(OC)c1	inactive	inactive	inactive	inactive	inactive	inactive	inactive	inactive	inactive	inactive	–	–	–	–	–	–	–	–
CCCCCCCCCCCCSC	inactive	inactive	inactive	inactive	inactive	inactive	inactive	inactive	inactive	inactive	–	–	–	–	–	–	–	–
O=S(=O)(O)c1ccc(O)c2ncccc12	inactive	inactive	inactive	inactive	inactive	inactive	inactive	inactive	inactive	inactive	–	–	–	–	–	–	–	–
CC(CCO)CCCC(C)(C)O (stereo not given)	inactive	inactive	inactive	inactive	inactive	inactive	inactive	inactive	inactive	inactive	–	–	–	–	–	–	–	–
COC(=O)c1ccc(C)cc1	inactive	inactive	inactive	inactive	inactive	inactive	inactive	inactive	inactive	inactive	–	–	–	–	–	–	–	–
CC1CCC(C(C)(C)O)CC1 (stereo not given)	inactive	inactive	inactive	inactive	inactive	inactive	inactive	inactive	inactive	inactive	–	–	–	–	–	–	–	–
CC(C)c1ccc(C(C)C)cc1	inactive	inactive	inactive	inactive	inactive	–	inactive	inactive	inactive	inactive	–	–	–	–	–	100 µM (active)	–	–
COc1cc2ncnc(Nc3cccc(Cl)c3)c2cc1OC	inactive	inactive	–	inactive	inactive	–	inactive	inactive	–	–	–	–	–	–	5.56 µM (active)	11.4 µM (active)	–	–
CC(C)OP(=O)(CP(=O)(OC(C)C)OC(C)C)OC(C)C	inactive	inactive	inactive	inactive	inactive	inactive	inactive	inactive	inactive	inactive	–	–	–	–	–	–	–	–
CCCC(C)C=O (stereo not given)	inactive	inactive	inactive	inactive	inactive	inactive	inactive	inactive	–	inactive	–	–	–	–	–	–	–	–
CCCC(=O)C(C)=O	inactive	inactive	inactive	inactive	inactive	inactive	inactive	inactive	inactive	inactive	–	–	–	–	–	–	–	–
NCCOCCO	inactive	inactive	inactive	inactive	inactive	–	inactive	inactive	inactive	–	–	–	–	–	–	30.2 µM (active)	–	–
Clc1ccc(Cl)c(Cl)c1Cl	inactive	inactive	inactive	inactive	inactive	inactive	inactive	inactive	inactive	inactive	–	–	–	–	–	–	–	–
CC1=CCC2C(C1)C2(C)C (stereo not given)	inactive	inactive	inactive	inactive	inactive	inactive	inactive	inactive	inactive	inactive	–	–	–	–	–	–	–	–
CC(C)=CCCC(C)CC=O (stereo not given)	inactive	inactive	inactive	inactive	inactive	–	inactive	–	inactive	–	–	–	–	–	–	–	–	–
CC(C#N)(CCC(=O)O)N=NC(C)(C#N)CCC(=O)O (stereo not given)	inactive	inactive	inactive	inactive	inactive	inactive	inactive	–	inactive	inactive	–	–	–	–	–	–	–	–
Cc1c(N(C)C)c(=O)n(-c2ccccc2)n1C	inactive	inactive	inactive	inactive	inactive	–	inactive	inactive	inactive	inactive	–	–	–	–	–	–	–	–
COC(=O)C1=C(C)NC(C)=C(C(=O)OCCN(C)Cc2ccccc2)C1c1cccc([N+](=O)[O-])c1 (stereo not given)	inactive	inactive	–	inactive	inactive	–	–	–	–	–	–	–	–	54.6 µM (active)	26.2 µM (active)	–	19.8 µM (active)	0.238 µM (active)
CC(CC(C)(C)C)CC(C)(C)CC(C)(C)C (stereo not given)	inactive	inactive	inactive	–	inactive	inactive	inactive	–	inactive	inactive	–	–	–	–	–	–	–	–
CC(C)=CCC[C@H](C)CC=O	inactive	inactive	inactive	inactive	inactive	–	inactive	–	inactive	–	–	–	–	–	–	–	–	–
Cc1ccc(C=O)cc1	inactive	inactive	inactive	inactive	inactive	inactive	inactive	–	inactive	–	–	–	–	–	–	–	–	–
CSc1nnc(C(C)(C)C)c(=O)[nH]1	inactive	inactive	inactive	–	inactive	inactive	inactive	inactive	inactive	inactive	–	–	–	–	–	–	–	–
Nc1ccc(F)c([N+](=O)[O-])c1	inactive	inactive	inactive	inactive	inactive	inactive	inactive	–	inactive	inactive	–	–	–	–	–	–	–	–
CCC(O)CO (stereo not given)	inactive	inactive	inactive	–	inactive	inactive	inactive	–	–	inactive	–	–	–	–	–	–	–	–
